{"source": "the supplement of paper PMC4166925", "note": "± gives the standard deviation of the averaged measurements. Over roughly 33,000 sequences, “E-score (dimensionless, -0.5 to 0.5)” has its median near -0.046; the highest 2% begin near 0.36. Shown is part of a subset that was picked to be rich in the highest values."}
{"system": "T1, SpTbr T-box DNA-binding domain (GST fusion)", "T1 sequence": "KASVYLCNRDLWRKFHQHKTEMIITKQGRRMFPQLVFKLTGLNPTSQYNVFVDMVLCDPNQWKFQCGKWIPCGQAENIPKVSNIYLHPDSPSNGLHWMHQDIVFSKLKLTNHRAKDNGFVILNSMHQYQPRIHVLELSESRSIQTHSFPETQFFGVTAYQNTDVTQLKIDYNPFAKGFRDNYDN", "experiment": "PBM E-score of 8-mer (E-score (dimensionless, -0.5 to 0.5)); Tbr is Tbrain of the sea star Patiria miniata (Pm) or the sea urchin Strongylocentrotus purpuratus (Sp); higher = stronger binding preference", "conditions": "the construct has about 5 more residues each side", "outline": "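Universal Agilent oligonucleotide arrays, made double-stranded by primer extension, were incubated with 200 nM GST-fused Tbr T-box DNA-binding domain in PBS (pH 7.5). The protein was expressed in BL21 E. coli at 20 °C and purified by glutathione affinity chromatography. After scanning and quantification, the Universal PBM Analysis Suite assigned an enrichment E-score to each ungapped 8-mer, averaged over duplicate arrays.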"}
{"sequence": "ACGCAACA", "PBM E-score of 8-mer": "0.121 ± 0.024"}
{"sequence": "ACGCTTAA", "PBM E-score of 8-mer": "0.11 ± 0.0092"}
{"sequence": "CCCAACAC", "PBM E-score of 8-mer": "0.343 ± 0.013"}
{"sequence": "CTGTTGGA", "PBM E-score of 8-mer": "0.0702 ± 0.044"}
{"sequence": "CAGGGGTC", "PBM E-score of 8-mer": "-0.231 ± 0.086"}
{"sequence": "GAAATGGA", "PBM E-score of 8-mer": "-0.101 ± 0.0095"}
{"sequence": "ACTCACAT", "PBM E-score of 8-mer": "0.124 ± 0.049"}
{"sequence": "GGGTGACC", "PBM E-score of 8-mer": "-0.0352 ± 0.046"}
{"sequence": "ATGCCCGC", "PBM E-score of 8-mer": "0.031 ± 0.012"}
{"sequence": "CAGGTGCC", "PBM E-score of 8-mer": "0.388 ± 0.034"}
{"sequence": "AGTCGCAA", "PBM E-score of 8-mer": "0.132 ± 0.0059"}
{"sequence": "AAGTGCGT", "PBM E-score of 8-mer": "0.203 ± 0.018"}
{"sequence": "CAAAGGTA", "PBM E-score of 8-mer": "-0.0771 ± 0.04"}
{"sequence": "CCACCTGA", "PBM E-score of 8-mer": "0.148 ± 0.02"}
{"sequence": "CGCGCGAA", "PBM E-score of 8-mer": "0.408 ± 0.013"}
{"sequence": "GACACTCC", "PBM E-score of 8-mer": "0.316 ± 0.0096"}
{"sequence": "AGTGGGGG", "PBM E-score of 8-mer": "-0.0909 ± 0.05"}
{"sequence": "GGTCGCAC", "PBM E-score of 8-mer": "0.365 ± 0.046"}
{"sequence": "CTCCAAGA", "PBM E-score of 8-mer": "-0.0401 ± 0.032"}
{"sequence": "ACACTTCT", "PBM E-score of 8-mer": "0.383 ± 0.035"}
{"sequence": "GACCTTCA", "PBM E-score of 8-mer": "-0.0627 ± 0.081"}
{"sequence": "TGCATTAA", "PBM E-score of 8-mer": "0.022 ± 0.05"}
{"sequence": "ATACAGGG", "PBM E-score of 8-mer": "-0.276 ± 0.015"}
{"sequence": "ACGAGGTG", "PBM E-score of 8-mer": "0.419 ± 0.019"}
{"sequence": "CGACCCGA", "PBM E-score of 8-mer": "-0.0816 ± 0.051"}
{"sequence": "CCTTGCGA", "PBM E-score of 8-mer": "0.183 ± 0.056"}
{"sequence": "GAGTTTGA", "PBM E-score of 8-mer": "0.00341 ± 0.029"}
{"sequence": "CACGCCTA", "PBM E-score of 8-mer": "0.375 ± 0.016"}
{"sequence": "GTGTGTTA", "PBM E-score of 8-mer": "0.318 ± 0.021"}
{"sequence": "CATTAACA", "PBM E-score of 8-mer": "0.329 ± 0.029"}
{"sequence": "ACTGGCCA", "PBM E-score of 8-mer": "0.0049 ± 0.016"}
{"sequence": "AACGTGTC", "PBM E-score of 8-mer": "0.372 ± 0.0067"}
{"sequence": "AACTTGCG", "PBM E-score of 8-mer": "0.198 ± 0.0091"}
{"sequence": "ATGTTGGG", "PBM E-score of 8-mer": "-0.0592 ± 0.0084"}
{"sequence": "ACTGTCAA", "PBM E-score of 8-mer": "0.183 ± 0.035"}
{"sequence": "AAAGGTAC", "PBM E-score of 8-mer": "-0.0923 ± 0.05"}
{"sequence": "TGGTGCAA", "PBM E-score of 8-mer": "0.214 ± 0.0077"}
{"sequence": "AGTAACAC", "PBM E-score of 8-mer": "0.3552 ± 0.0029"}
{"sequence": "GTGTGTGA", "PBM E-score of 8-mer": "0.4221 ± 0.003"}
{"sequence": "GAGGATGC", "PBM E-score of 8-mer": "-0.0317 ± 0.049"}
{"sequence": "CATCTCAC", "PBM E-score of 8-mer": "0.308 ± 0.006"}
{"sequence": "AACAGGTA", "PBM E-score of 8-mer": "0.0912 ± 0.072"}
{"sequence": "AATGGGAA", "PBM E-score of 8-mer": "-0.188 ± 0.032"}
{"sequence": "AAAGCAGT", "PBM E-score of 8-mer": "-0.167 ± 0.049"}
{"sequence": "TAACCAGA", "PBM E-score of 8-mer": "-0.055 ± 0.015"}
{"sequence": "CACCTAGC", "PBM E-score of 8-mer": "0.40555 ± 0.00015"}
{"sequence": "CCGGTGTA", "PBM E-score of 8-mer": "0.115 ± 0.037"}
{"sequence": "ATAACACG", "PBM E-score of 8-mer": "0.303 ± 0.033"}
{"sequence": "AACTGGTG", "PBM E-score of 8-mer": "0.188 ± 0.02"}
{"sequence": "GGTGCGAC", "PBM E-score of 8-mer": "0.452 ± 0.0081"}
{"sequence": "GTCACAAA", "PBM E-score of 8-mer": "0.125 ± 0.032"}
{"sequence": "GACAATTA", "PBM E-score of 8-mer": "0.029 ± 0.11"}
{"sequence": "AACCTCAC", "PBM E-score of 8-mer": "0.182 ± 0.034"}
{"sequence": "ATCACCCC", "PBM E-score of 8-mer": "0.232 ± 0.013"}
{"sequence": "GCGCACCA", "PBM E-score of 8-mer": "0.00307 ± 0.052"}
{"sequence": "GACAATCC", "PBM E-score of 8-mer": "0.0693 ± 0.021"}
{"sequence": "AAGTGGGG", "PBM E-score of 8-mer": "0.177 ± 0.0055"}
{"sequence": "GCTCACAA", "PBM E-score of 8-mer": "0.174 ± 0.018"}
{"sequence": "AACACCTG", "PBM E-score of 8-mer": "0.463 ± 0.0057"}
{"sequence": "CAAGTGCG", "PBM E-score of 8-mer": "0.395 ± 0.02"}
{"sequence": "AGGGTGCA", "PBM E-score of 8-mer": "0.188 ± 0.025"}
{"sequence": "CGTCGAGA", "PBM E-score of 8-mer": "-0.0352 ± 0.014"}
{"sequence": "AACTCTGA", "PBM E-score of 8-mer": "-0.0644 ± 8.5e-05"}
{"sequence": "GTTTAGCA", "PBM E-score of 8-mer": "0.102 ± 0.11"}
{"sequence": "CTGTTAAC", "PBM E-score of 8-mer": "0.312 ± 0.028"}
{"sequence": "ACACCTAG", "PBM E-score of 8-mer": "0.444 ± 0.0087"}
{"sequence": "ATGCTCCG", "PBM E-score of 8-mer": "-0.0668 ± 0.061"}
{"sequence": "AGTTGTTG", "PBM E-score of 8-mer": "0.245 ± 0.024"}
{"sequence": "CCGACACG", "PBM E-score of 8-mer": "0.253 ± 0.034"}
{"sequence": "ACGATGGA", "PBM E-score of 8-mer": "-0.0806 ± 0.066"}
{"sequence": "AGCATAGC", "PBM E-score of 8-mer": "-0.135 ± 0.061"}
{"sequence": "GAGTATGA", "PBM E-score of 8-mer": "-0.047 ± 0.066"}
